Reference: PubChem BioAssay (EPA / NIEHS)
Records with an inconclusive call do not appear. A structure can be active in one record and inactive in another. The source made the active and inactive calls. How the source made its calls, unless noted: active means hit-call score of the fitted dose curve at least 0.9, where 1 is the maximum; inactive means score below 0.9.

How the values were obtained:
[1] = read-out: Vascular endothelial growth factor receptor 2 (Homo sapiens) (UniProt P35968); assay: BSK_4H_VEGFRII: BioMAP Diversity Plus: 4H Assay for Vascular endothelial growth factor receptor 2 (VEGFR2) Biomarker Activity (AID 2283031); conditions: primary human endothelial cells (HUVEC); actives raise or lower the signal;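 on AC50: cell-surface VEGFR2 protein level quantified by ELISA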
Outline: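 ELISA read-out of VEGFRII in primary human umbilical vein endothelium, taken 24 h after chemical treatment. Responses are expressed relative to DMSO, with bidirectional fitting.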

[2] = read-out: Transforming growth factor beta 1 (TGFb1), TGFB1 (gene 7040); assay: BSK_BE3C_TGFb1: BioMAP Diversity Plus: BE3C Assay for Transforming growth factor beta 1 (TGFb1) Biomarker Activity (AID 2283036); conditions: primary human bronchial epithelial cells; actives raise or lower the signal
Outline: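 In this human primary bronchial epithelial system, an ELISA quantified TGF-b1 one day after dosing. Endpoint changes in either direction were fitted relative to DMSO.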

[3] = read-out: Low-density lipoprotein receptor (LDLR), LDLR (gene 3949); assay: BSK_CASM3C_LDLR: BioMAP Diversity Plus: CASM3C Assay for Low-density lipoprotein receptor (LDLR) Biomarker Activity (AID 2283045); conditions: primary human coronary artery smooth muscle cells; actives raise or lower the signal;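 further: LDLR protein level on the cell surface quantified by ELISA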
[4] = read-out: C-C motif chemokine 2 (Homo sapiens) (UniProt P13500); assay: BSK_KF3CT_MCP1: BioMAP Diversity Plus: KF3CT Assay for Monocyte Chemoattractant Protein 1 (MCP1/CCL2) Biomarker Activity (AID 2283073); conditions: primary human keratinocytes with fibroblasts; actives raise or lower the signal
Outline: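 ELISA readout of MCP-1 after 24 h chemical dosing of a human skin primary co-culture of keratinocytes and foreskin fibroblasts. Activity was fitted in both directions against DMSO.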

[5] = read-out: E-selectin (Homo sapiens) (UniProt P16581); assay: BSK_LPS_Eselectin: BioMAP Diversity Plus: LPS Assay for Eselectin Biomarker Activity (AID 2283077); conditions: primary human HUVEC with PBMC; actives raise or lower the signal
Outline: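 Primary human vascular co-culture (endothelium plus PBMC) was dosed with chemical, then E-selectin quantified by ELISA at 24 h. Endpoint values derive from bidirectional curve fitting relative to DMSO.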

[6] = read-out: Macrophage colony-stimulating factor (MCSF), CSF1 (gene 1435); assay: BSK_LPS_MCSF: BioMAP Diversity Plus: LPS Assay for Macrophage colony-stimulating factor (MCSF) Biomarker Activity (AID 2283083); conditions: primary human HUVEC with PBMC; actives raise or lower the signal
Outline: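 ELISA readout of M-CSF after 24 h compound exposure in a human endothelial/PBMC co-culture. Activity, in either direction, is fitted relative to DMSO vehicle.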

[7] = read-out: Tissue Factor, F3 (gene 2152); assay: BSK_LPS_TissueFactor: BioMAP Diversity Plus: LPS Assay for Tissue Factor Biomarker Activity (AID 2283084); conditions: primary human HUVEC with PBMC; actives raise or lower the signal
Outline: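 ELISA signal for cell-surface Tissue Factor (CD142) was read 24 h after compound dosing of an LPS-stimulated human endothelial–PBMC primary co-culture. Gain or loss of signal was scored relative to DMSO.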

[8] = read-out: Tumor necrosis factor (Homo sapiens) (UniProt P01375); assay: BSK_LPS_TNFa: BioMAP Diversity Plus: LPS Assay for Tumour Necrosis Factor alpha (TNFa) Biomarker Activity (AID 2283085); conditions: primary human HUVEC with PBMC; actives raise or lower the signal
Outline: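 Primary human vascular co-culture of HUVEC and PBMC; TNFa ELISA 24 h after treatment, analysed as increase or decrease relative to DMSO control.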

[9] = read-out: Vascular cell adhesion molecule 1 (VCAM1), VCAM1 (gene 7412); assay: BSK_LPS_VCAM1: BioMAP Diversity Plus: LPS Assay for Vascular cell adhesion molecule 1 (VCAM1) Biomarker Activity (AID 2283086); conditions: primary human HUVEC with PBMC; actives raise or lower the signal
Outline: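 Primary human vascular co-culture (umbilical vein endothelium plus PBMC) stimulated with LPS received chemical; 24 h later VCAM-1 was read by ELISA. Overt cytotoxicity was assessed by sulforhodamine B staining of parallel cultures at the same time point.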

[10] = read-out: CD40, CD40 (gene 958); assay: BSK_SAg_CD40: BioMAP Diversity Plus: SAg Assay for CD40 Biomarker Activity (AID 2283088); conditions: primary human HUVEC with PBMC; actives raise or lower the signal
Outline: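 Compounds were dosed onto a human primary endothelial–PBMC co-culture, and after 24 h CD40 was quantified by ELISA using a fluorescence signal. Activity in either direction was fitted relative to DMSO.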

[11] = read-out: Monocyte Chemoattractant Protein-1 (MCP1), CCL2 (gene 6347); assay: BSK_SAg_MCP1: BioMAP Diversity Plus: SAg Assay for Monocyte Chemoattractant Protein-1 (MCP1) Biomarker Activity (AID 2283090); conditions: primary human HUVEC with PBMC; actives raise or lower the signal
Outline: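 MCP-1 levels in the endothelial–PBMC SAg co-culture were quantified by ELISA at 24 h post-dosing; both increases and decreases versus DMSO scored. Cytotoxicity monitored by SRB total protein in parallel cultures.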

[12] = read-out: Monokine induced gamma interferon (MIG), CXCL9 (gene 4283); assay: BSK_SAg_MIG: BioMAP Diversity Plus: SAg Assay for Monokine induced gamma interferon (MIG) Biomarker Activity (AID 2283092); conditions: primary human HUVEC with PBMC; actives raise or lower the signal
Outline: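 HUVEC plus human PBMC co-culture, chemicals dosed and MIG (CXCL9) quantified by ELISA at 24 h. Bidirectional curve fitting against DMSO as negative control and baseline, so both gain and loss of signal count as activity.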

[13] = read-out: Interleukin-8 (IL8), CXCL8 (gene 3576); assay: BSK_SAg_IL8: BioMAP Diversity Plus: SAg Assay for Interleukin-8 (IL8) Biomarker Activity (AID 2283094); conditions: primary human HUVEC with PBMC; actives raise or lower the signal
Outline: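 In this co-culture of human umbilical vein endothelium with peripheral blood mononuclear cells, IL-8 is assayed by ELISA at 24 h. DMSO serves as baseline for bidirectional curve fitting.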

[14] = BSK_SAg_Proliferation: Cell Proliferation Assessment in the BioMAP Diversity Plus: SAg Assay (AID 2283095); conditions: primary human HUVEC with PBMC;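 further: relative cell number as total protein by SRB absorbance in sub-confluent culture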
Outline: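 Readout is SRB-stained protein (560 nm) in a primary human HUVEC and PBMC co-culture; sub-confluent cultures are read at 96 h. Activity is fitted bidirectionally using DMSO as baseline.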

[15] = BSK_SAg_SRB: Viability Assessment in the BioMAP Diversity Plus: SAg Assay (AID 2283096); conditions: primary human HUVEC with PBMC;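 further: cells read one day after compound addition; hits may be either gain or loss of signal compared with DMSO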
Outline: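 Total protein by sulforhodamine B staining, 24 h after dosing, in HUVEC–PBMC co-culture; DMSO-referenced bidirectional fitting.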

[16] = molecular target: Peroxisome proliferator-activated receptor gamma (Homo sapiens) (UniProt P37231); assay: OT_PPARg_PPARgSRC1_0480: Odyssey Thera (OT) 8-hour Protein-Complementation Assay for Peroxisome Proliferator-activated Receptor Gamma / SRC-1 Co-activator (AID 2283387; active means hit-call score of the fitted dose curve at least 0.9, where 1 is the maximum;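 further: nuclear to cytoplasmic split Venus YFP fluorescence ratio reporting PPARg SRC-1 interaction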)
Outline: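 HEK293T transiently transfected with PPARg and SRC-1 fused to Venus YFP fragments, compounds 8 h at 37C. Fixed, Draq5-stained cells imaged; nuclear/cytoplasmic 488 nm fluorescence ratio over at least 350 cells per image; gain fitted versus DMSO.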

[17] = molecular target: Peroxisome proliferator-activated receptor gamma (Homo sapiens) (UniProt P37231); assay: OT_PPARg_PPARgSRC1_1440: Odyssey Thera (OT) 24-hour Protein-Complementation Assay for Peroxisome Proliferator-activated Receptor Gamma/ SRC-1 Co-activator (AID 2283388; active means hit-call score of the fitted dose curve at least 0.9, where 1 is the maximum)
Outline: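 Protein-fragment complementation between PPARg and coactivator SRC-1 was measured by fluorescence imaging in transiently transfected HEK293T cells after 24 h treatment. Signal was quantified as N/C ratio in the 488 nm channel, with DMSO as negative control.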

[18] = ATG_ERE_CIS: Attagene CIS-FACTORIAL HepG2 Assay for Estrogen Response Element (ERE) (AID 2282940); conditions: HepG2 ERE cis-reporter, Attagene RNA transcript; actives raise or lower the signal
Outline: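 HepG2 cells transiently transfected with multiplexed cis-element reporter units, measuring endogenous transcription factor activity; ERE reporter mRNA quantified after 24 h exposure by RT-PCR, fluorescent labelling, HpaI digestion and capillary electrophoresis. Bidirectional change versus DMSO.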

[19] = molecular target: Bile acid receptor (Homo sapiens) (UniProt Q96RI1); assay: ATG_FXR_TRANS: Attagene TRANS-FACTORIAL HepG2 Assay for Farnesoid X Receptor (FXR) (AID 2282979; active means hit-call score of the fitted dose curve at least 0.9, where 1 is the maximum;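 further: hits raise reporter mRNA above DMSO so AC50 marks FXR activation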); conditions: HepG2 Attagene TRANS FXR-GAL4 reporter transcription
Outline: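 Transient transfection of HepG2 with multiplexed GAL4-UAS reporter units; exogenous FXR-GAL4 chimera. Dose 24 h → TriZol RNA → oligo(dT) RT → PCR, 6-FAM primer extension, HpaI cut → CE. Gain vs DMSO.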

Measured: AC50

Sequence of E-selectin (Homo sapiens) (P16581 whole entry, looked up): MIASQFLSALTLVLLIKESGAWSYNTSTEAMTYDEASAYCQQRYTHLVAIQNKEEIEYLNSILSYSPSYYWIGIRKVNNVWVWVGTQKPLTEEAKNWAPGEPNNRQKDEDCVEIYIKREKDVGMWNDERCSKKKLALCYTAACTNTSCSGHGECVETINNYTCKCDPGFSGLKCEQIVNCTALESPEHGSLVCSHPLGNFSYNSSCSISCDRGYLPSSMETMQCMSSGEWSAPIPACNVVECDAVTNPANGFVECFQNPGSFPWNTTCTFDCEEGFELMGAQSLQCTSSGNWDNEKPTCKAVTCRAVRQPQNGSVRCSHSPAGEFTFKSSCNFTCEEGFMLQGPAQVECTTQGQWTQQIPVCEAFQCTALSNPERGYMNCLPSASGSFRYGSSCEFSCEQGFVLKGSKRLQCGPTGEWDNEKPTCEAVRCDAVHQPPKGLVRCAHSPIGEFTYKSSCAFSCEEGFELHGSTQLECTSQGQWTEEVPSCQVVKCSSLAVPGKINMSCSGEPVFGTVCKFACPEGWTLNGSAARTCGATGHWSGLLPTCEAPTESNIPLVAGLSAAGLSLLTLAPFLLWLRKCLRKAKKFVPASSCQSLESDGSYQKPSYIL
Sequence of Peroxisome proliferator-activated receptor gamma (Homo sapiens) (P37231 whole entry, looked up, the tested form may be a part): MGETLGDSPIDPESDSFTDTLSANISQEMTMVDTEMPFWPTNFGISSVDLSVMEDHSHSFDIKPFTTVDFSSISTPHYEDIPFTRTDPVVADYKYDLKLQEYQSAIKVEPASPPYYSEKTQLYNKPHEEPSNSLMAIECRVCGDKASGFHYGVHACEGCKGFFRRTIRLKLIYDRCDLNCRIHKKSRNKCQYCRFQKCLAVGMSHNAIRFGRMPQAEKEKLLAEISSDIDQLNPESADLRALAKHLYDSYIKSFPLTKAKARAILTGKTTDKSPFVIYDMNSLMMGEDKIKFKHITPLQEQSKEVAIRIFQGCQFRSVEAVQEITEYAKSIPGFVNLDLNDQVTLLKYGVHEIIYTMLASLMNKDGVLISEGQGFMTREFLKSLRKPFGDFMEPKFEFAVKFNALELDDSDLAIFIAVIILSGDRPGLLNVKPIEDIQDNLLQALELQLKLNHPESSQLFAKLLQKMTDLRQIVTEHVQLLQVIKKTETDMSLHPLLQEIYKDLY
Sequence of Tumor necrosis factor (Homo sapiens) (P01375 whole entry, looked up): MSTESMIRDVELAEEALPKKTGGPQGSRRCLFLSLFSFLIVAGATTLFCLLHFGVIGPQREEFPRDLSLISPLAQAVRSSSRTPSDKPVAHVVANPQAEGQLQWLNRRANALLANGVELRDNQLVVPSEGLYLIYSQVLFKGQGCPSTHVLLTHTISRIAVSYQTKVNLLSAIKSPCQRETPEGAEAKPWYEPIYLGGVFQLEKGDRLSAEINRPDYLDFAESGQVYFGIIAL
Sequence of Bile acid receptor (Homo sapiens) (Q96RI1 whole entry, looked up, the tested form may be a part): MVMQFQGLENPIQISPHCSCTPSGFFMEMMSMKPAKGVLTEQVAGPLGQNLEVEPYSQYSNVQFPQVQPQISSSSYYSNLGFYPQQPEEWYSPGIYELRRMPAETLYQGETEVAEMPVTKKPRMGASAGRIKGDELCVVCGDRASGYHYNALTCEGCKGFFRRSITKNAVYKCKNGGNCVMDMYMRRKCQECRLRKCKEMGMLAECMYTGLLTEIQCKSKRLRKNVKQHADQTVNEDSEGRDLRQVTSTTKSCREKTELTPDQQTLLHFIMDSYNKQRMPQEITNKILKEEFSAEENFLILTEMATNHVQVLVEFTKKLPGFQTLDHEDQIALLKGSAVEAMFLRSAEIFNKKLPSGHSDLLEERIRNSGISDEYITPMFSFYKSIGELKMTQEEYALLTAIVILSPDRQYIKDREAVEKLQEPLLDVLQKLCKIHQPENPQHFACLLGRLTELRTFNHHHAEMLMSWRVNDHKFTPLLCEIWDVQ

CC1(C)[C@H](C(=O)O[C@H](C#N)c2cccc(Oc3ccccc3)c2)[C@@H]1C=C(Br)Br
inactive: [1] | [2] | [3] | [4] | [5] | [6] | [7] | [8] | [9] | [10] | [11] | [12] | [13] | [14] | [15] | [16] | [17]
active: [2] 1.2 µM | [14] 3.97 µM

CC(C)(c1cc(Cl)c(O)c(Cl)c1)c1cc(Cl)c(O)c(Cl)c1
inactive: [2] | [16] | [17]
active: [1] 6.9 µM | [4] 10 µM | [6] 17.2 µM | [7] 31.3 µM | [8] 31.4 µM | [9] 29.8 µM | [11] 31.9 µM | [13] 31 µM | [14] 25.9 µM

C=CC(=O)OCC(CC)CCCC (centres undefined)
active: [9] 7.48 µM
inactive: [1] | [2] | [3] | [4] | [5] | [6] | [7] | [8] | [10] | [11] | [12] | [13] | [14] | [15] | [16] | [17]

C[N+](C)=CCl
inactive: [18]

CCCCCCCCCCCC#N
active: [1] 20.6 µM | [5] 31.5 µM | [6] 38 µM | [7] 24.1 µM | [8] 36.4 µM | [9] 33.6 µM | [10] 27.7 µM | [11] 33 µM | [13] 32.7 µM
inactive: [19] | [2] | [3] | [4] | [12] | [15]
